Among all 360,000 compounds or so, about 17,000 (4.7%) were called active. Inconclusive results (about 5%) are left out. Rule as the data show it: active = activity change below about -50%; inconclusive = mostly about -30% to -49%; inactive = weaker than that. For the sample, actives were picked, then their nearest neighbours and some compounds at random.
Experiment: qHTS for Inhibitors of Inflammasome Signaling: IL-1-beta AlphaLISA Primary Screen
Details: THP-1 LPS/ATP IL-1B secretion, 16 h; at 57.5 µM, stronger effect = lower value
Source text: Inflammasomes are a set of intracellular multi-protein complexes that enable autocatalytic activation of inflammatory caspases and drive the innate immune response to counter harmful agents. […] A qHTS assay, based on AlphaLISA technology, was developed to screen the Molecular Libraries Small Molecule Repository (MLSMR) to look for novel inflammasome inhibitors. The assay detects IL-1B using AlphaLISA anti-IL-1B acceptor and donor beads. A decreased emission signal, indicating reduced IL-1B secretion, is the desired outcome for this assay. NIH Chemical Genomics Center [NCGC] NIH Molecular Libraries Probe Centers Network [MLPCN] MLPCN Grant: MH095513 Assay Provider: Shyam Biswal Ph.D., Johns Hopkins University Immunity. 2012 Jul 27;37(1):85-95. PMID: 22819042 [2] Curr Pharm Des. 2012;18(16):2320-8. PMID: 22390695
Three microliters containing 3000 THP-1 cells were dispensed into the wells of solid, white, tissue culture treated Greiner 1,536-well plates. Library compounds and positive control, Glyburide, were pin-transferred (23 nL) by a Kalypsys pin-tool equipped with a 1,536-pin array, resulting in final compound concentration ranges of 2.5 nM to 57.5 uM. After 1 hr of cell culture incubation (37 °C, 5% CO2), 1 microL of 1 microg/mL lipopolysaccharide (250 ng/mL, final) and 5 mM ATP (1.25 mM, final) were added to stimulate the cells. After 16 hr of cell culture incubation with the compounds, 1.5 uL of anti-IL-1B acceptor beads (6 ug/mL, final) and biotinylated antibody (0.6 nM, final) were added to the plate, followed by a 1 hr incubation at ambient temperature. To detect the secreted IL-1B, 1.5 uL of AlphaLISA SA-Donor beads (24 ug/mL, final) were added, followed by 30 min of incubation in the dark at ambient temperature. The AlphaLISA signal was read by a PerkinElmer EnVision plate reader with an ultrasensitive luminescence detector and 1536 Plate HTS AlphaScreen aperture (excitation of 680nm and emission of 615nm).
% is scaled to controls: 0 for no effect and ±100 for the full control effect.

Activity change, inactive:
CCCCN1CC(COc2ccccc2)Oc2cccc(F)c2S1(=O)=O (centres undefined) -1.95%
O=S(=O)(c1ccc(F)cc1)N1CCN=C1SCc1cccc(F)c1 12.9%
OC[C@@H]1CN(Cc2ccc(-c3ccccc3)cc2)C[C@H](n2cnc3c(NC4CCCC4)ncnc32)O1 -3.87%
COc1ccc(N2C(=O)CC(N3CCC(C(N)=O)CC3)C2=O)cc1 (centres undefined) -4%
COC(=O)[C@]12CCCCC=C1N(Cc1ccc3c(c1)OCO3)C(=O)[C@H](CC(=O)N1CCOCC1)C2 -18.3%
COc1ccc(CCNC(=O)C(Sc2ccccn2)c2ccccc2)cc1OC (centres undefined) -6.65%
CCc1cc(C(=O)N(CC)CC(=O)Nc2c(F)cccc2F)sc1C -0.176%
O=C(CC[C@H]1O[C@@H](n2ccc(=O)[nH]c2=O)[C@H](O)[C@@H]1O)N[C@H](Cc1ccccc1)C(=O)NCc1ccco1 17.1%
O=S1(=O)CCOC[C@H](Cc2ccccc2)N1Cc1ccccc1Br -7.15%
Cc1ccccc1S(=O)(=O)NC(=O)C1(C)CCN1C(=O)Cc1ccc(Cl)cc1Cl (centres undefined) -18.4%
COc1cccc(/C=N/Nc2ccc(S(=O)(=O)Nc3ccccc3C(=O)O)cc2[N+](=O)[O-])c1O -5.79%
COc1cc(/C=N/N2CCN(c3ccccc3)CC2)ccc1OC(C)=O -4.61%
CCC(C(=O)Nc1c(C)cccc1C)n1c(-c2cc(C)cs2)nc2ccccc21 (centres undefined) -9.28%
Cc1cc(C(C)(C)C)cc(S(=O)(=O)Nc2ccc(C(=O)O)cc2)c1C 0%
COC(=O)c1ccc2nc(-c3ccccc3)c(Cc3ccc(OC)cc3C)n2c1 -3.04%
COc1ccc2nc(-c3ccccn3)ccc2c1 19.8%
COc1cc(S(=O)(=O)Nc2ncn[nH]2)ccc1Cl 8.42%
CSc1ccc(CN2CCC2(C)C(=O)NCc2ccccc2Br)cc1 (centres undefined) 35.5%
CC1(C)CN(CCc2ccccc2)C(=O)[C@H]1CC(=O)Nc1ccc(Br)cc1 0%
Cc1nc(-c2ccccc2)sc1C(=O)/C=C/N(C)C -11.9%
CSc1ccccc1NC(=O)CN(C)CC(=O)Nc1ccc(Cl)cc1[N+](=O)[O-] -0.613%
CO[C@@H]1CN(C)C(=O)c2cc(NC(=O)Nc3cc(F)ccc3F)ccc2OC[C@H](C)N(C(=O)c2ccccn2)C[C@@H]1C 11%
CC(C)[C@H](NC(=O)c1ccccc1F)C(=O)Nc1cccc(S(=O)(=O)N2CCOCC2)c1 13.4%
COc1ccc(-c2cc(C(=O)N/N=C/c3cccnc3)c3ccccc3n2)c(OC)c1 -5.72%
CCC1CCCCN1C(=O)CSc1nc2c(c(=O)n(C)c(=O)n2C)n1C (centres undefined) 2.3%
Cc1cccc(-n2ncc(C#N)c2-n2cccc2)c1 28.7%
COc1ccccc1CC1(C)C(=O)Nc2ccc(OC(F)(F)F)cc21 (centres undefined) 4.75%
COc1ccc(-c2cc3ncccc3cn2)cc1 15.7%
CCc1nc2ccc(C(=O)N3CCN(S(=O)(=O)CC)CC3)cn2c1N(C=O)CCC(C)C 36.3%
Oc1ccccc1N1CCN(c2ncnc3sc(-c4ccccc4)cc23)CC1 -28.1%
COCC(C)NC(=O)CSc1nc2nn(-c3ccccc3)c(=O)c-2c2n1CCCCC2 (centres undefined) -2.5%
CC(=O)c1ccc2c(c1)OCCOCCOc1ccc(C(C)=O)cc1OCCOCCO2 0%
O=[N+]([O-])c1ccc(NCCCN2CCOCC2)c(Cl)c1 -21.3%
CC1CN(Cc2ccccc2)C(=S)NC1=O (centres undefined) 5.57%
COC(=O)[C@]12CCCCC=C1N(Cc1cccc3ccccc13)C(=O)[C@H](CC(=O)N1CCOCC1)C2 -7.21%
CCN(CC)C(=O)C1=C(C)N(Cc2ccc(OC)cc2)C(=O)C(CC(=O)NCc2ccco2)C1 (centres undefined) -25.2%
CO/N=C/c1ccc(N2CCN(C(=O)c3cccc(Cl)c3)CC2)c([N+](=O)[O-])c1 -16.9%
CCc1c(-c2ccc(F)cc2)ncn1Cc1cccc(-c2ccccc2)c1 4.55%
O=C1c2ccccc2-c2ccccc2NC1O (centres undefined) 7.09%
CCc1c(N=O)c(-c2ccccc2)n(O)[n+]1[O-] -4.78%
CC1CCN(C(=S)c2ccc(-c3ccc(Cl)cc3Cl)o2)CC1 -11.9%
COc1ccc(Cn2c(C)c(C)c(C#N)c2NC(=O)Nc2ccc(F)cc2)cc1 31.5%
CCNC(=O)C1(C)CCCN(C(=O)c2c(C)noc2C)C1 (centres undefined) 25%
O=C(c1cc2ccccc2o1)N1CCN(c2cccc(C(F)(F)F)c2)CC1
COc1cc(/C=N/n2c(C)n[nH]c2=S)ccc1OCc1ccccc1 20.1%
O=C(N=C1SC2CS(=O)(=O)CC2N1Cc1ccccc1)c1ccccc1 (centres undefined) -24.4%
N#Cc1c(N)nc2c(c1N)CC(C(F)(F)F)O2 (centres undefined) 16.5%
CCOCCCNc1c(CC)c(C)c(C#N)c2nc3ccccc3n12 -7.67%
CC(C)(C)n1nnnc1C(c1ccc2ncccc2c1)N1CCSCC1 (centres undefined) -23.4%
COCCNC(=O)c1cc2c(Br)ccc(Br)c2nc1N -2.49%
COc1ccc(-c2nn(-c3ccccc3)cc2CN2CCCO2)c(F)c1 -28.9%
CCN(CC(=O)NC1CCS(=O)(=O)C1)c1nc(-c2cccnc2)nc2ccccc12 (centres undefined) -2.86%
O=C(NC1CCCCC1)c1ccc(CNc2c(N3CCOCC3)c(=O)c2=O)cc1 -13.2%
COc1ccc(OC)c(C(=O)NC2CCCc3c2cnn3-c2cc(C)cc(C)c2)c1 (centres undefined) -20.1%
Cc1ccc(C2=NN(C(=O)CSc3nc(N)cc(N)n3)C(c3ccco3)C2)cc1 (centres undefined) -23.3%
Cc1ccccc1N1CCN(Cc2nc(Cc3ccccc3F)no2)CC1 15.1%
Cc1nc(SCc2ccc(F)cc2)c([N+](=O)[O-])[nH]1 15.4%
CC1=C(C(=O)N2CCOCC2)CC(CC(=O)NCc2cccs2)C(=O)N1CCCN1CCCC1=O (centres undefined) 2.1%
CCOCCC(=O)Nc1ccc2c(c1)c(=O)n(C)n2-c1ccc2ccccc2c1 87.4%
COC(=O)c1cc2n(n1)CCCNC2=O -12.8%
O=C(OC1CC2CC1[C@H]1CCCCN1C2=O)N1CCOCC1 (some centres undefined) 7.59%
Cc1cc(=O)oc2cc(NC(=O)C3CC(=O)N(Cc4ccccc4)C3)ccc12 (centres undefined) 0%
Cc1[nH]c2ccccc2c1C(=O)C(=O)NCc1nnnn1-c1cccc(F)c1 10.9%
O=S(=O)(N1CCCCC1)N1CCNCC1 18.8%
COc1ccc(-c2nn(-c3ccccc3)cc2/C=N/Nc2ccccn2)cc1OC 10.4%
COc1ccc(C)cc1S(=O)(=O)NC1CCCCC1 -4.98%
CCn1c(=O)c2ccccc2n(CC(=O)N2CCCc3ccccc32)c1=O -0.244%
CCOC(=O)C1=CCC2C(=O)N(Cc3ccccc3)C(=O)C12 (centres undefined) 3.12%
O=C(CCNS(=O)(=O)c1ccccc1)NCCCc1ccccc1 14.3%
COc1cccc(CNc2nc3nc4c(c(=O)n3[nH]2)CCC4)c1 -4.67%
COc1ccc(/C=C2/CCCc3ccccc3C2=O)cc1 0%
COc1cccc(-c2cc(NC(C)=O)c3ncc(-c4cccc(C(C)=O)c4)n3c2)c1 7.02%
CC1(C)CC(=O)C=C(Nc2ccccc2)C1 -3.98%
Cc1c(C(=O)N2CCN(c3ccc(F)cc3)CC2)oc2c1C(=O)CCC2 14.7%

Activity change, active:
CCOc1ccc(CCN2C(=S)N([C@@H](CC(C)C)CN3CCC[C@@H]3CN3C(=S)NC[C@@H]3Cc3ccc(O)cc3)C[C@@H]2Cc2ccc(O)cc2)cc1 -64.1%
COc1ccc(CNC(=O)C2(CC3CC(c4ccccc4)=NO3)CCN(C(=O)c3cccc(O)c3)CC2)cc1 (centres undefined) -61.2%
Cc1ccc(S(=O)(=O)N2CCN(C(=O)Cc3sc(C)nc3-c3ccc(F)cc3)CC2)c(C)c1 -50.5%
CCc1ccc(-c2nn(-c3ccccc3)cc2CSC(=N)N)cc1 -102%
CCOC(=O)c1ccc(NC(=O)c2nc[nH]c2C(=O)N[C@@H](CCCCNC(=O)OC(C)(C)C)C(=O)OC(C)(C)C)cc1 -62.8%
O=C(CCCN1C(=O)/C(=C\c2ccccc2)SC1=S)Nc1ccccc1O -71.6%
CCn1c2ccccc2c2cc(NC(=O)CNC)ccc21 -85.6%
COc1ccccc1C(=O)Nc1ccc(NC(=O)c2ccco2)c(C)c1 -55.2%
O=c1[nH]nc(SCCS(=O)(=O)c2ccc(F)cc2)n1-c1ccccc1C(F)(F)F -96.7%
Cc1ccc(C(=O)N/C(=C/c2ccc(-c3cccc([N+](=O)[O-])c3)o2)C(=O)NCCCN(C)C)cc1 -105%
O=C(C1=C[C@H](c2coc3ccccc3c2=O)C[C@H](OCc2ccc(CO)cc2)O1)N1CCN(Cc2ccccc2)CC1 -63.5%
COc1ccc(NC(=O)CSc2ncnc3[nH]ncc23)cc1 -51%
Cc1cccc(N2CCN(C(=O)c3cccc(N4C(=O)C5C6C=CC(C6)C5C4=O)c3)CC2)c1C (centres undefined) -52.9%
COc1ccc(CCNC2=C(Cl)C(=O)N(Cc3ccccc3)C2=O)cc1OC -67.7%
Oc1ccc2ccccc2c1N=Nc1nccs1 -98.3%

Source: PubChem BioAssay AID743279 (National Center for Advancing Translational Sciences (NCATS), 2014)
